MCF10A rerep: A quantitative high throughput screen for small molecules that induce DNA re-replication in MCF 10a normal breast cells; MCF 10A DNA re-replication, Hoechst nuclear intensity, 48 h; Potency, µM (doses to about 46.1 µM), for inactives: top-dose activity, positive = re-replication, hits mostly activators; actives 2.9% (n = 350,000); further: potency means the concentration at half of the fitted maximal effect; % of control where 0% means no effect; nearly all actives have a fitted effect of over 50% in size
uPA generation: qHTS for Inhibitors of Cell Surface uPA Generation | Potency, µM (highest dose often 38.3 µM), for the others: at the top dose activity change, negative = inhibition, usual class: inhibitors | cell surface uPA generation assay, qHTS | actives 0.31% (n = 330,000); active means well fitted inhibition curve with a large enough effect; inconclusive means small, poorly fitted or top-dose-only effect; inactive means no such curve, though single readings can be large or run the other way; tested in mouse RAW 264.7 cells; further: potency means the concentration at half of the fitted maximal effect; on the % scale 0 is the no-effect control and ±100 the full control effect; nearly all actives have a fitted effect of over 55% in size
SW480 rereplic: A quantitative high throughput screen for small molecules that induce DNA re-replication in SW480 colon adenocarcinoma cells; actives 1.8% (n = 340,000); SW480 DNA re-replication, Hoechst DNA content imaging, 48 h; Potency, µM (doses to about 46.1 µM), inactives show top-dose re-replication activation, most hits filed as activators; further: potency means the concentration at half of the fitted maximal effect; % of control where 0% means no effect; nearly all actives have a fitted effect of over 55% in size
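Treated cells incubate 48 hr (37 C, 5% CO2), are stained 40 min with Hoechst, and nuclear fluorescence is enumerated; a rise in nuclei with high DNA signal marks re-replication.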
Giardia kill: Small Molecules that selectively kill Giardia lamblia: qHTS | Giardia lamblia trophozoite viability | activity change, % at 7.66 µM, hits read low | actives 0.15% (n = 340,000) | AID 540267, 2011; in the data active means activity change below about -80%; inconclusive means between about -30% and that limit;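 further: parasites exposed to compound for two days anaerobically before the ATP read; on the % scale 0 is the no-effect control and ±100 the full control effect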
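Media and compound were dispensed first, then trophozoites at 100 cells/well; plates sat 48 hrs at 37 deg C without oxygen before ATP luminescence reagent was added and read after 15-30 min at room temperature.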
* marks the source's active call; other numbers are inactive results; ? = inconclusive; nt = not tested or not shown; [ ] = remark or other dose. Rows were chosen to be rich in hits. Some 4.3% of all compounds tested hit in one or more screens of this group. Unless noted, the call rests on the fitted dose curve; in most records, active means well fitted activation curve with a large enough effect; inconclusive means small, poorly fitted or top-dose-only effect; inactive means no such curve, though single readings can be large or run the other way.

SMILES	MCF10A rerep	uPA generation	SW480 rereplic	Giardia kill
COc1cc(OC)c(C(=O)OCC(=O)N2CCN(S(=O)(=O)c3ccc(C)cc3C)CC2)cc1OC	0.1%	-1.7%	2.8%	-1.7
Nc1c(C(=O)O)sc2nc3c(cc12)CCCC3	0.5%	6.6%	-9.8%	6.1
COc1cc(NC(=O)CN2C(=O)C(C)N(c3ccc(C)cc3)C2=O)cc(OC)c1 (configuration not stated)	6.5%	18.0%	0.4%	-8.6
CCN1CCN(c2ccc(S(=O)(=O)N3CCOCC3)cc2NC(=O)C(C)Oc2ccc(F)cc2)CC1 (configuration not stated)	-3.9%	-2.5%	-7.9%	0.3
Cc1ccc(S(=O)(=O)CCC(=O)c2ccc(F)cc2)cc1	4.61µM*	-10.5%	?	-3.8
O=C1CSC2(CCN(CCCN3c4ccccc4Sc4ccc(Cl)cc43)CC2)N1	18.8µM*	nt	6.9%	nt
Cc1ccc(CN=C(N)Nc2nc(C)cc(C)n2)cc1	?	-10.2%	14.6µM*	12.9
O=C(Nc1ccc([N+](=O)[O-])cc1Cl)c1ccccc1O	nt	nt	nt	-18.8
CCc1cc(=O)oc2cc(C)c(CN3CCCC(C)C3)c(O)c12 (configuration not stated)	23.1µM*	nt	0.3%	4.0
COc1cc2c(cc1OC)[C@H](Cc1ccc(O)cc1)NCC2	16.4µM*	-7.5%	?	13.1
COc1ccc(C(NC(=O)c2c(F)c(F)c(F)c(F)c2F)c2ccccc2)cc1 (configuration not stated)	6.51µM*	-5.9%	?	-2.0
CC(=O)c1sc(NC(=O)CCS(=O)(=O)c2ccc(Cl)cc2)nc1C	7.31µM*	19.0%	?	-3.5
O=S(=O)(c1ccc2nc(Nc3ccccc3)ccc2c1)N1CCCCC1	?	-4.0%	2.82µM*	-7.5
CC(=O)Nc1ccc(Oc2ccccc2)cc1	3.2%	-5.2%	-14.9%	-13.8
O=c1[nH]c(-c2ccccn2)nc2sc(-c3ccccc3)cc12	1.3µM*	-11.4%	6.51µM*	-2.7
CC(Sc1ccc2ccccc2c1)C(=O)NC(N)=O (configuration not stated)	-0.6%	0.3%	2.3%	-5.6
O=C(N/N=C/c1cccc([N+](=O)[O-])c1)c1ccc(COc2ccccc2-c2ccccc2)cc1	-5.3%	17.7%	1.2%	-2.4
O=C(NC(=S)NNC(=O)c1ccco1)c1ccc(Br)cc1	-3.8%	-1.8%	-4.7%	8.7
COc1cccc(-c2cc(=O)c3cc(NC(=O)c4ccc(Cl)cc4)ccc3[nH]2)c1	?	-8.7%	?	-0.6
N#Cc1cc(-c2ccc(Cl)cc2)cnc1Sc1ccc(F)cc1	14.6µM*	nt	8.6%	-9.9
COc1ccc(CN(C)C(=O)C(CCSC)NS(=O)(=O)c2ccc3c(c2)OCCO3)c(OC)c1OC (configuration not stated)	23.1%	-7.9%	-8.9%	-0.1
COc1ccc(N(CC(=O)Nc2cc(Cl)ccc2C)S(=O)(=O)c2c(C)noc2C)cc1	4.11µM*	?	-2.9%	-18.0
C#CCOCCOCCOCCNc1nc(N2CCN(C(=O)CCCCCCCCCCNC(=O)Cn3cc(C[C@@H](C)O)nn3)CC2)nc(N2CCN(C(=O)CCCCCCCCCCNC(=O)[C@@H]([C@H](C)CC)n3cc(CCCCCN)nn3)CC2)n1	?	?	?	0.1
CCOc1ccccc1NC(=O)CN(c1ccc(OC)cc1)S(=O)(=O)c1c(C)noc1C	6.51µM*	-14.8%	5.8µM*	2.7
Cc1cc2nc(N3C(=O)CNC3=S)sc2cc1C	14.6µM*	-14.8%	?	?
SMILES	MCF10A rerep	uPA generation	SW480 rereplic	Giardia kill
COC(=O)c1cc(NC(=O)c2cccc(C(F)(F)F)c2)c(=O)oc1C	-1.6%	3.8%	1.0%	-16.2
CCn1nc(NC(=O)c2ccccc2)c2cc3cccc(C)c3nc21	6.51µM*	1.6%	11.6µM*	-0.9
COc1ccc(/C=C2\N=C(SC)N(C)C2=O)cc1	?	-0.5%	-2.1%	12.0
COCCNc1oc(-c2ccccc2Cl)nc1S(=O)(=O)c1ccc(C)cc1	5.2%	-17.6%	-2.6%	3.5
CCOC(=O)C(=CNc1nc(-c2ccc3ccccc3c2)cs1)C(=O)OCC	?	1.6%	9.7%	5.5
OCC1OC([S-])[C@H](O)C(O)C1O.[Au+] (some centres not stated)	29.9µM*	nt	-1.9%	nt
C=CCNC(=O)C(=O)NCCOc1ccccc1Cl	?	?	20.6µM*	4.4
Cc1ccc(SC(C)C(=O)NC(N)=O)c(C)c1 (configuration not stated)	0.581µM*	15.5%	-2.5%	-8.4
CN(C(=O)COc1ccc2c(-c3ccccc3)cc(=O)oc2c1)C1CCS(=O)(=O)C1 (configuration not stated)	?	4.2%	13µM*	-16.3
O=C(Nc1ccc2nccnc2c1)N1CCCCCC1	nt	nt	nt	-12.6
O=C(NCc1cccc(F)c1)C1CCC(=O)N(CC2CCCCC2)C1 (configuration not stated)	-0.6%	3.4%	-0.4%	6.8
COc1ccc(N2CC(C(=O)N/N=C/c3ccc([N+](=O)[O-])cc3)CC2=O)cc1 (configuration not stated)	14.7%	-4.4%	-7.7%	-4.4
O=C(CSc1ncnc2c1nnn2Cc1ccccc1)NC1CCCC1	18.2%	-0.7%	-0.7%	-16.0
O=C(Cn1cncn1)c1ccccc1Br	0.8%	-6.3%	9.5%	-26.3
Cc1ccc(S(=O)(=O)NCCC(c2ccccc2)c2ccco2)cc1 (configuration not stated)	5.8%	5.8%	-4.0%	6.3
CC[C@H]1OC(=O)[C@H](C)C(=O)[C@H](C)[C@@H](OC2O[C@H](C)C[C@H](N(C)C)[C@@H]2O)[C@@](C)(OC)C[C@@H](C)C(=O)[C@@H](C)C2N(CCCCn3cnc(-c4cccnc4)c3)C(=O)O[C@@]21C (some centres not stated)	25.4%	nt	-0.2%	nt
CCc1ccc(NC(=O)CS(=O)CC(=O)Nc2ccc(N3CCOCC3)cc2)cc1 (configuration not stated)	?	-5.1%	27.1%	25.8
CCOc1ccc2nc(NCCNC(=O)c3cc(OC)c(OC)c(OC)c3)c(C#N)cc2c1	23.1µM*	-1.1%	6.51µM*	20.3
CN1CCN(NC(=S)NC2CCCCC2)CC1	9.7%	0.8%	-4.2%	-5.9
O=C(CCc1ccccc1)NC(NC(=S)Nc1cccc(Cl)c1)C(Cl)(Cl)Cl (configuration not stated)	5.8µM*	-7.3%	-11.3%	-4.6
Cc1cccc(NC(=O)CNC(=O)Cn2ncc(Cl)c(Cl)c2=O)c1C	5.17µM*	-9.4%	8.2µM*	2.0
Cc1ccc(NC(=O)C2COc3ccccc3O2)cc1S(=O)(=O)N1CCCCC1 (configuration not stated)	21.8%	?	0.2%	44.4
O=C1c2ccccc2NC(c2ccc(OCc3ccccc3)c(OCc3ccccc3)c2)N1Cc1ccco1 (configuration not stated)	nt	nt	nt	-18.3
CCCC(=O)NC1=C(Cl)C(=O)c2ccccc2C1=O	?	-14.8%	6.51µM*	-12.6
CN=c1scc(-c2cccs2)n1/N=C/c1ccc(O)c(O)c1O	7.5%	-19.0%	?	-92.5*
COCCSc1nnc(NC(=O)COc2ccc3c(c2)OCO3)s1	3.6%	4.1%	-1.1%	7.0
CC1CC=CC2C1C(=O)N(Cc1ccccc1)C2c1ccc(Br)cc1F (configuration not stated)	nt	nt	nt	-18.0

From PubChem BioAssay
